Source: ChEMBL document CHEMBL3988442, “University of Dundee, Small-Polar-MMV Screening Library” (2021)
About 440 (0.52%) of roughly 85,000 compounds showed an effect of 50% or more. This excerpt belongs to a sample that is enriched for strong results.

Assay: In vitro enzyme assay to detect hydrolysis of chlorophenol red-beta-D-[…] directly proportional to the number of Toxoplasma stably expressing beta-galactosidase
Type: functional, organism-based, Toxoplasma gondii
Design: scale not given: in the data most compounds retested in dose-response had high values

Compound | Percent Effect (10 µM) [%] | Percent Effect (50 µM) [%]
CN1CCC(NC(=O)c2ccc3ncccc3c2)C1=O (stereo unspecified) | – | 1.515
CCN(CC)CCOC1CCNCC1 | – | -2.471
CN(C)S(=O)(=O)NC(c1ccccc1)c1ccccc1 | – | 10.19
COC(=O)c1ccc(C(=O)NC2(C#N)CCCC2)cc1 | – | -9.94
O=C(c1ccc(COc2ccc(Cl)cc2)o1)N1N=CCC1(O)C(F)(F)F (stereo unspecified) | 95.68 | –
O=C(O)C(F)(F)F.O=C([C@H]1CN(Cc2ccc(F)cc2)C[C@H]2OCC[C@@H]12)N1CCCO1 | 0.4926 | –
CC1Cc2cc(CO)ccc2O1 (stereo unspecified) | – | -10.07
CCN(Cc1nonc1C)C(=O)c1ccc(Br)o1 | -1.469 | –
Cc1nn(C)c2c(N3CCN(C(=O)c4ccccc4)CC3)ncnc12 | -3.825 | –
Cc1cnc(N)nc1NCC(O)CN1CCCCC1 (stereo unspecified) | – | 10.92
COc1cccc(-c2noc(C3CCN(Cc4ccccc4F)C3)n2)c1.Cl (stereo unspecified) | 11.37 | –
CCn1ccc(C(=O)NCc2ccco2)n1 | – | -13.38
O[C@@H]1CN(c2nc3ccccc3s2)CC[C@H]1c1ccc2c(c1)OCO2 | 53.23 | –
COc1cccc(N2Cc3nc(=O)[nH]n3C2=O)c1 | -7.908 | –
Clc1cccc(-c2cccc(N3CCC(NC4CCOCC4)CC3)c2)c1 | 94.46 | –
CC(Nc1ncnc2c1cnn2C)c1ccncc1 (stereo unspecified) | – | 10.45
Cc1cncc(C(=O)N2CCCCC2c2nc[nH]n2)c1 (stereo unspecified) | 2.456 | –
O=C(CN1CCCC(c2noc(C3CC3)n2)C1)N1CCCC1 (stereo unspecified) | 4.609 | –
CN(C)Cc1cccc(C(=O)N[C@@H]2CCOC[C@H]2O)c1 | – | -6.19
CN(C)C(=O)C1CCN(Cc2ccccc2F)CC1 | – | -0.8921
OC1(CNCCCn2cc(Cl)cn2)CCCNC1 (stereo unspecified) | – | -11.83
CCc1cc(=O)[nH]c(-c2ccc(NCCC(C)O)nc2)n1 (stereo unspecified) | 3.239 | –
COCC(=O)NCc1nn(CCN2CCCC2)c(=O)c2ccccc12 | 94.96 | –
Cn1nnc(NC(=O)c2ccc(C#N)cc2F)n1 | – | -8.268
CCS(=O)(=O)Cc1nnnn1-c1ccccc1 | -0.7088 | –

Compound | Percent Effect (10 µM) [%] | Percent Effect (50 µM) [%]
Cc1nnc(SCC(=O)C(C)(C)C)[nH]1 | – | 12.7
CN1CC(NC(=O)CCC(=O)c2cccs2)CCC1=O (stereo unspecified) | – | -1.402
CN(C)C(=O)CNC(CO)c1ccc(Cl)c(F)c1 (stereo unspecified) | – | 52.18
CCOCC(O)CN(C)Cc1cccc(C(N)=O)c1 (stereo unspecified) | – | -13.39
CNc1cc(-c2cccc(OC)c2)[nH]n1 | – | 98.42
COCC(NC(=O)CNc1ccccc1)C(C)C (stereo unspecified) | – | 18.12
CCn1nc(C)c2nc(C(C)C)nc(NCCCn3ccnc3)c21 | 76.16 | –
CC(C)(C)NCC(=O)Nc1ccc(Cl)cn1 | – | -9.06
NC(=O)C[C@@H](N)c1ccc(Cl)cc1 | – | 0.4297
CCN1CCCN(c2ccccn2)CC1 | – | 3.404
CC(C)CNc1nc(C(=O)/N=c2\[nH]nc(C(C)(C)C)s2)cs1 | 0.3064 | –
CCn1ccnc1CN(C)CCC(=O)NC(C)C | – | 14.34
COCC(C)(O)C(F)(F)F (stereo unspecified) | – | 7.186
Cc1c(C(=O)N2CCC(C(O)c3ccc(Cl)cc3)CC2)cnn1C (stereo unspecified) | -2.382 | –
CCCNS(=O)(=O)c1cc2c3c(c1)c(C)cc(=O)n3CCC2 | -12.19 | –
CC(=O)N1CCCCCC1C1CCNCC1 (stereo unspecified) | – | -20.88
O=C(c1cc(Cl)ccc1O)N1CCOCC1 | – | 6.297
Cc1cccc(OCCN2CCN(Cc3noc(C)n3)CC2)c1 | -13.55 | –
Cc1cn2c(n1)C(CNCc1cccc3c1OCO3)CCC2 (stereo unspecified) | 1.818 | –
CCS(=O)(=O)c1cccc(CN)c1 | – | 21.69
CC(C)(C)c1cn2c(n1)C(CNCc1ccccn1)CCC2 (stereo unspecified) | 84.2 | –
O=C(O)C(F)(F)F.O=C(O)C(F)(F)F.c1ccc(CCN2CCn3cc(Cn4cccn4)nc3C2)cc1 | -2.685 | –
CCn1c(SCC(=O)O)nnc1C(C)NC(=O)c1ccc(Cl)cc1 (stereo unspecified) | 60.13 | –
CC(N)(CO)c1ccc(Br)cc1 (stereo unspecified) | – | 5.046
OC1(CNCCc2csc(-c3ccncc3)n2)CCCNC1 (stereo unspecified) | -15.25 | –

Compound | Percent Effect (10 µM) [%] | Percent Effect (50 µM) [%]
CCN(CC)c1nc(C)cc(C(=O)Nc2cnn(CC)c2)n1 | -30.04 | –
CCNC(=O)NCc1ncoc1C | – | -6.658
COCC(=O)N1CCn2c(COc3cccnc3)cnc2C1C.O=C(O)C(F)(F)F (stereo unspecified) | 84.28 | –
NC(=O)c1cc(N2CCCC2)nc2ccccc12 | – | 2.977
Cc1cccc(CC(=O)NCC2CCCNC2)c1 (stereo unspecified) | – | -6.216
CC(C)(C)C(=O)CCN1CCCCC1 | – | 28.4
Cc1cc(NC(=O)NCCN2CCC(C)CC2)n(C)n1 | – | -15.44
CS(=O)(=O)N1CCC(CN)C1 (stereo unspecified) | – | 0.02635
Cc1nnc2n1N=C(c1cccs1)CS2 | – | -17.29
Cn1cc(C(N)=O)c(NCc2ccc(F)c(C#N)c2)n1 | – | -8.67
Cc1cc(NC(=O)c2ccc(S(C)(=O)=O)cc2)no1 | – | 1.537
O=C(N1CCCC(n2cncn2)C1)C1(c2cccc(F)c2)CC1 (stereo unspecified) | -9.535 | –
Cc1ccc(C(=O)N2CCN(C(C)C(N)=O)CC2)s1 (stereo unspecified) | – | 98.87
COc1ncccc1-c1csc(NCCSC)n1 | – | 98.47
CN(C)c1cc(CNC(=O)c2ccncc2)ccn1 | – | -1.688
CN(C)C1CCN(S(=O)(=O)c2ncn(C)c2Cl)CC1 | – | -2.885
COCc1ccc(C(=O)N2CCC(Oc3ccccc3)(C(=O)O)CC2)o1 | 0.5821 | –
COc1ccccc1-c1ccccc1CC1(C(=O)O)CCNCC1 | 8.204 | –
CS(=O)(=O)N1CCN(C(=O)c2cnn3c2OCCC3)CC1 | -9.448 | –
CCN(CC)S(=O)(=O)c1cc2c3c(c1)c(C)cc(=O)n3CCC2 | 17.21 | –
CN(C)S(=O)(=O)NCC(O)c1cccc(C(F)(F)F)c1 (stereo unspecified) | – | 2.973
N#Cc1ccc(C2NC(=O)c3cccnc3N2)cc1 (stereo unspecified) | – | 98.73
O=C(NCc1cccnc1)c1ccc(C(F)(F)F)nc1 | – | 2.561
Cc1ccc(C(=O)Nc2nc(C)no2)cc1 | 2.71 | –
CC(N)c1ccccc1N1CCOCC1 (stereo unspecified) | – | 0.1688

Compound | Percent Effect (10 µM) [%] | Percent Effect (50 µM) [%]
Cc1nn(C)c2c(=O)n(C(C)C)c(NCCc3ccccc3)nc12 | 81.01 | –
Cc1cc(C(=O)NCCc2noc(C3CC3)n2)[nH]n1 | – | 12.77
NCCOCC1CCCO1 (stereo unspecified) | – | -7.088
CCN(Cc1ccncc1)c1cc(C2CCCNC2)nc(C)n1 (stereo unspecified) | 14.41 | –
Cc1ccc(Cn2cc(Br)c(NS(C)(=O)=O)n2)cc1 | 20 | –
COc1ccc(CN(C)C(=O)C2CC2)cc1F | – | 5.333
c1cc(-c2cnccn2)cc(-c2ccn(CCCN3CCCCC3)n2)c1 | -3.188 | –
CC(C)(CNC(=O)c1c[nH]nn1)c1cccc(F)c1 | – | -9.623
CN(Cc1noc(C2CC2)n1)C1CCN(Cc2cccc(F)c2F)C1 (stereo unspecified) | 67.09 | –
OCCNCCNCc1ccc(-c2ccccc2Cl)o1 | – | 33.01
Cn1c(C(C)(C)N)nc2ccccc21 | – | 4.322
Cc1ccc(F)c(S(=O)(=O)NC[C@@H]2CCNC[C@H]2O)c1 | – | 0.2013
Cc1cc(CN(C)C(=O)C2CCCN2S(C)(=O)=O)no1 (stereo unspecified) | – | -2.48
O=C(c1ccc(F)cc1)C(O)O | – | 0.6979
NCc1nc(-c2ccccn2)cs1 | – | -2.115
COC(=O)Nc1nc2c(s1)CN(C(=O)NCc1cccs1)CC2 | 1.645 | –
Cc1ccc(-c2cc(C(=O)NCCC3=CCCCC3)[nH]n2)o1 | 28.69 | –
Cn1cc(Br)c(CO)n1 | – | 1.484
CC(C)NC(=O)NCCn1cnc(C2CCCC2)cc1=O | 7.593 | –
COc1ccnc(N2CCC(F)(CO)C2)n1 (stereo unspecified) | – | 3.064
CC(C)NC(C1CCNCC1)[C@H]1C[C@H](O)C1 (stereo partly specified) | – | 23.17
O=C(NC1=NCCS1)c1cc2cc(F)ccc2s1 | – | -6.521
CCc1cccc(OCC(=O)N2CCCC(n3cncn3)C2)c1 (stereo unspecified) | 61.63 | –
N#Cc1ccc(-n2nccc2N)cc1 | – | 92.39
COc1cccc(NC(=O)C(C)Sc2nnnn2C)c1 (stereo unspecified) | – | -3.512

Compound | Percent Effect (10 µM) [%] | Percent Effect (50 µM) [%]
O=C(NCCO)c1nnsc1-c1ccc(Cl)cc1 | – | -1.39
CN(C)C(=O)c1ccc2ncnc(N3CCCC3)c2c1 | – | -3.186
Cc1ccc(C(=O)N2CCN(c3nccs3)CC2)o1 | – | 7.068
CC(C)OCC(O)CN1CCN(C(C)C)CC1 (stereo unspecified) | – | -5.583
CCC1=NC(SCC(=O)c2ccc(C)cc2)c2cc(CC)sc2N1 (stereo unspecified) | 65.66 | –
CCOCCCNc1cc(C)nn2cnnc12 | 66.33 | –
CCCNCc1ccc(OCc2ccc3c(c2)OCCO3)cc1.Cl | 26.87 | –
CCC(=O)N1CCN(c2nc(C)nc3c(C)nn(C)c23)CC1 | 56.36 | –
CCn1c(Nc2ccccc2OC)nc2c(C)nn(C)c2c1=O | -60.37 | –
CC(=O)Nc1cc(S(=O)(=O)NCCN(C)C)ccc1C | – | 12.19
O=C1CCCCN1c1ccc(S(=O)(=O)NC2CC2)cc1 | – | 98.35
CC1CCN(CCNC(=O)Nc2ncnn2C)CC1 | – | 93.89
CCNCc1ccc(OCc2ccc3c(c2)OCCO3)cc1.Cl | 57.45 | –
CCOCCNc1nc(-c2ccncc2)nc2c1CCNCC2 | -6.442 | –
Cn1nnnc1SCCNC(=O)c1cccc2ccnn12 | -7.372 | –
Cc1[nH]c2ccccc2c1-c1ccnc(NC[C@H](O)CO)n1 | 15.34 | –
COCCNC(=O)CCC1CCN(CCCSC)CC1 | – | 11.51
CSCCCN1CCN(C(=O)c2ccc[nH]2)CC1 | – | -8.697
Cc1ccc(CNC(=O)N2Cc3ccccc3C2)cn1 | – | -21.35
Cc1nc(-c2ccc(NCCc3ccc(O)cc3)nc2)[nH]c(=O)c1C | 31.24 | –
COC1CCN(CC(=O)Nc2ccc(C(N)=O)cc2)C1 (stereo unspecified) | – | -13.26
